What all share (assay): DAPPL (digital affinity profiling via proximity ligation, sequencing); 10 mM Tris-HCl pH 7.5, 50 mM NaCl, 1 mM DTT, 4% glycerol, room temperature, 30 min; GST-TFs on glutathione beads, 16-mer random dsDNA library, 0.1% formaldehyde crosslink after washing; high values mean tight binding
Details in all cases: protein: recombinant; tags: N-terminal GST; dsDNA, one strand shown

One test deals with T1, ETV3L (Homo sapiens, UniProt Q6ZN32 1-361).
T1 sequence: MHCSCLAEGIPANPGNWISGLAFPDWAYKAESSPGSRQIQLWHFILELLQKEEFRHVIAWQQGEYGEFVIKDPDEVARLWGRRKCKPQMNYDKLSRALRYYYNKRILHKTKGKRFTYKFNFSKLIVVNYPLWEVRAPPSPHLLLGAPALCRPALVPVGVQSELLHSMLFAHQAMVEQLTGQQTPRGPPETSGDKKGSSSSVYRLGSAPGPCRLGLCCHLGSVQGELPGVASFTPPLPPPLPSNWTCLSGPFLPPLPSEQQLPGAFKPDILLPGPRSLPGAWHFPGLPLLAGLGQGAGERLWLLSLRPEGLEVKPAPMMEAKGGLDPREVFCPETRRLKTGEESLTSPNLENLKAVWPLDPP
A digest of the protocol:
(§1)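 Human transcription factors carrying a GST fusion were produced in yeast, bound to glutathione beads, tagged with DNA barcodes and pooled together with a tag-only sample. Each pool was held with 200 nmole of a random double-stranded 16-mer DNA library in Tris/NaCl/DTT/glycerol buffer for 30 min at room temperature, then washed, crosslinked in 0.1% formaldehyde, proximity-ligated with BsaI/T4 ligase (1 h, 37 °C), PCR-amplified and sequenced on an Illumina NextSeq500. Binding signal is the read frequency of each hexamer for a given factor divided by its frequency in the tag-only sample.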

Another test has as its target T2, ETS2 (Homo sapiens, UniProt P15036 1-469).
T2 sequence: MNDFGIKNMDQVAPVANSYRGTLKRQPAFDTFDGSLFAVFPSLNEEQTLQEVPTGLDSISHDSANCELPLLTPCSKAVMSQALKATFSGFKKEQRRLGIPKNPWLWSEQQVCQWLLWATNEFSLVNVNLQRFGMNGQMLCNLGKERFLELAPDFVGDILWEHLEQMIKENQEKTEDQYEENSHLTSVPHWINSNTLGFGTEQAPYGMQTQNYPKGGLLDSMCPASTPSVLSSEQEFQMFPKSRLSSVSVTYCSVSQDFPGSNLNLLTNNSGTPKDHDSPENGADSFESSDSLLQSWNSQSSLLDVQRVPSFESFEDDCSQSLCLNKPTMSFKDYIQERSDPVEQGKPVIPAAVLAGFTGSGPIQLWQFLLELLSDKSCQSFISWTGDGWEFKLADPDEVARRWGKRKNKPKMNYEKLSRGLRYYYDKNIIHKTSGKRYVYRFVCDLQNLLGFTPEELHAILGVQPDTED
A digest of the protocol:
as §1

In a further test the target is T3, SPDEF (Homo sapiens, UniProt O95238 1-335).
T3 sequence: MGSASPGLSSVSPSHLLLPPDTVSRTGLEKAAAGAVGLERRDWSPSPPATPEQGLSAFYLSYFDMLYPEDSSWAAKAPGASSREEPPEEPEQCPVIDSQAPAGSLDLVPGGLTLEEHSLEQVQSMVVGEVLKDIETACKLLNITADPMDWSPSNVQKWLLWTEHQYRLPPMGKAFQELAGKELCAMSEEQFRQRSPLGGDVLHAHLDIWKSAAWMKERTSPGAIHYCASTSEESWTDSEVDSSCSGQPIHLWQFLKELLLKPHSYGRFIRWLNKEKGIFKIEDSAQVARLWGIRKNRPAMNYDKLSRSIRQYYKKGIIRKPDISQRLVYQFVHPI
A digest of the protocol: as §1

The next test deals with T4, ETV7 (Homo sapiens, UniProt Q9Y603 1-341).
T4 sequence: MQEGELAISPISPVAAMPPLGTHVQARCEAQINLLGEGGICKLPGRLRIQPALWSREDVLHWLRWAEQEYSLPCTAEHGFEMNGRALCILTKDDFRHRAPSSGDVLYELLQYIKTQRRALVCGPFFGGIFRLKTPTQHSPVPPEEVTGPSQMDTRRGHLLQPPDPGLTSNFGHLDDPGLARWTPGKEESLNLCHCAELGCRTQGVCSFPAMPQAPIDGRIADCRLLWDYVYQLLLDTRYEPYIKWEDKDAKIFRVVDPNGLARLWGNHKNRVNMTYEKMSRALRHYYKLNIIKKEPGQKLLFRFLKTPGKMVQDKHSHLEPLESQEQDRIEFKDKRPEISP
A digest of the protocol:
as §1

A further test addresses T5, ELF5 (Homo sapiens, UniProt Q9UKW6-2 1-255).
T5 sequence: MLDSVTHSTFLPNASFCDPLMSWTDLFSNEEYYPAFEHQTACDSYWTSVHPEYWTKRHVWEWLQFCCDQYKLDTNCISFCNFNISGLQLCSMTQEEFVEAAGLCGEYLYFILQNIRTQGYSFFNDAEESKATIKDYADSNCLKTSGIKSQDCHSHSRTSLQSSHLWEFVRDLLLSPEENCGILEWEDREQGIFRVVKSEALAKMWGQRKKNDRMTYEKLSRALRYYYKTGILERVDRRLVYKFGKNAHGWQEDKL
A digest of the protocol:
as §1

The target in the next test is T6, ETV3 (Homo sapiens, UniProt P41162-2 1-143).
T6 sequence: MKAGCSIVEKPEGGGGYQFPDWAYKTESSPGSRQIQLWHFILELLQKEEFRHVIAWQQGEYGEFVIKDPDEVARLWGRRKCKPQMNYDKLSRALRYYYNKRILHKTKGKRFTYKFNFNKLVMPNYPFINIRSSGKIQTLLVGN
The procedure, abridged:
as §1

The target in the next test is ETV6 (Homo sapiens, UniProt P41212 1-452). A digest of the protocol:
as §1

Sequence of ETV6 (P41212 whole entry): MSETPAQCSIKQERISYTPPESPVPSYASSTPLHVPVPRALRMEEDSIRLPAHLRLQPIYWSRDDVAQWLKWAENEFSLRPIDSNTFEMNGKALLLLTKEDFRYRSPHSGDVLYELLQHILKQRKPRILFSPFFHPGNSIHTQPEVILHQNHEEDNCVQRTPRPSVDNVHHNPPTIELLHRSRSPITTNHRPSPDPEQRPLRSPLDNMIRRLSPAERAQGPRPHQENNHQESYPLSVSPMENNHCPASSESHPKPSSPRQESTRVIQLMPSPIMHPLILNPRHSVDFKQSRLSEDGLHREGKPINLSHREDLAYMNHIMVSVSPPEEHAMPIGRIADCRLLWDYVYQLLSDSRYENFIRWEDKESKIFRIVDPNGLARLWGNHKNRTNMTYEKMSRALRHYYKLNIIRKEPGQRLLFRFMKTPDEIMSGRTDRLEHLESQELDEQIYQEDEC

ATCCAA: the binding signal in the test with ETV3L is 1.2 fold enrichment (6-mer frequency, TF over GST control); in the test with ETS2, 1.18 fold enrichment (6-mer frequency, TF over GST control); with SPDEF it was 1.22 fold enrichment (6-mer frequency, TF over GST control); with ETV7 it was 1.19 fold enrichment (6-mer frequency, TF over GST control); with ELF5, 1.11 fold enrichment (6-mer frequency, TF over GST control); with ETV3, 1.11 fold enrichment (6-mer frequency, TF over GST control). Further, the binding signal with ETV6 is 1.11 fold enrichment (6-mer frequency, TF over GST control).

Consider TGCCCT, for which the binding signal was 1.11 fold enrichment (6-mer frequency, TF over GST control) with ETV3L; 1.21 fold enrichment (6-mer frequency, TF over GST control) with ETS2; 1.15 fold enrichment (6-mer frequency, TF over GST control) in the test with SPDEF; 1.08 fold enrichment (6-mer frequency, TF over GST control) in the test with ETV7; 1 fold enrichment (6-mer frequency, TF over GST control) with ELF5; 1.1 fold enrichment (6-mer frequency, TF over GST control) with ETV3. Besides, in the test with ETV6, the binding signal is 1.15 fold enrichment (6-mer frequency, TF over GST control).

Take GTATCA: the binding signal with ETV3L was 1.09 fold enrichment (6-mer frequency, TF over GST control); with ETS2, 1.05 fold enrichment (6-mer frequency, TF over GST control); in the test with SPDEF, 1.08 fold enrichment (6-mer frequency, TF over GST control); with ETV7, 1.04 fold enrichment (6-mer frequency, TF over GST control); with ELF5, 1.03 fold enrichment (6-mer frequency, TF over GST control); in the test with ETV3, 1.09 fold enrichment (6-mer frequency, TF over GST control). Besides, the binding signal with ETV6 was 1.01 fold enrichment (6-mer frequency, TF over GST control).

In the case of CCTGGG, the binding signal is 1.22 fold enrichment (6-mer frequency, TF over GST control) in the test with ETV3L; 1.14 fold enrichment (6-mer frequency, TF over GST control) with ETS2; 1.11 fold enrichment (6-mer frequency, TF over GST control) with SPDEF; 1.39 fold enrichment (6-mer frequency, TF over GST control) with ETV7; 1.17 fold enrichment (6-mer frequency, TF over GST control) with ELF5; 1.08 fold enrichment (6-mer frequency, TF over GST control) with ETV3. Further, in the test with ETV6, the binding signal was 1.1 fold enrichment (6-mer frequency, TF over GST control).

In the case of AAATCG, the binding signal with ETV3L was 1.09 fold enrichment (6-mer frequency, TF over GST control); with ETV7, 1.08 fold enrichment (6-mer frequency, TF over GST control); in the test with ETV3, 1.03 fold enrichment (6-mer frequency, TF over GST control); with ETV6, 1.05 fold enrichment (6-mer frequency, TF over GST control).

As to TAGTCC, the binding signal is 1.12 fold enrichment (6-mer frequency, TF over GST control) in the test with ETV3L; 1.06 fold enrichment (6-mer frequency, TF over GST control) with ETS2; 1.2 fold enrichment (6-mer frequency, TF over GST control) with SPDEF; 1.13 fold enrichment (6-mer frequency, TF over GST control) with ETV7; 1.06 fold enrichment (6-mer frequency, TF over GST control) with ELF5; 1.14 fold enrichment (6-mer frequency, TF over GST control) with ETV6.

On to CACGCG, for which the binding signal with ETV3L was 1.22 fold enrichment (6-mer frequency, TF over GST control); with ETS2, 1.13 fold enrichment (6-mer frequency, TF over GST control); in the test with SPDEF it was 1.23 fold enrichment (6-mer frequency, TF over GST control); with ETV7, 1.13 fold enrichment (6-mer frequency, TF over GST control); with ELF5, 1.17 fold enrichment (6-mer frequency, TF over GST control); with ETV3 it was 1.09 fold enrichment (6-mer frequency, TF over GST control). For the same sequence, in the test with ETV6, the binding signal is 1.18 fold enrichment (6-mer frequency, TF over GST control).

In the case of AGTAAT, the binding signal with ETV3L is 1.07 fold enrichment (6-mer frequency, TF over GST control); in the test with ETS2, 1.15 fold enrichment (6-mer frequency, TF over GST control); in the test with SPDEF, 1.1 fold enrichment (6-mer frequency, TF over GST control); in the test with ETV7 it was 1.19 fold enrichment (6-mer frequency, TF over GST control); with ELF5 it was 1.2 fold enrichment (6-mer frequency, TF over GST control); with ETV3 it was 1.03 fold enrichment (6-mer frequency, TF over GST control). Further, in the test with ETV6, the binding signal is 1.15 fold enrichment (6-mer frequency, TF over GST control).

Values taken from publication PMC7862700, “An all-to-all approach to the identification of sequence-specific readers for epigenetic DNA modifications on cytosine”.
